The source of these data is PubChem BioAssay.

A short description of assay [1]: inhibitors of TNFa-induced NFkB p65 translocation, primary screen, imaging, HUVEC, MLSMR starter and 10KST1 sets (AID 438;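 active = inhibition above 20% together with a positive visual image hit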;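 note: compound added about 3h40 before a 20 min TNFalpha stimulation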;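 for inhibition: signal is the nuclear over cytoplasmic p65 intensity ratio per well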). Particulars: HUVEC TNFa-induced p65 nuclear translocation; cell count: measured here: nuclei count (cytotoxicity indicator), at 2.08 µM; inhibition: at 2 µM, stronger effect = higher value, 0% TNFa-plus-vehicle, 100% no-TNFa wells.
The nature of assay [2]: reduction of polyQ htt aggregates in cells – imaging, exon1htt(103Q)mCFP cells, high-content imaging, primary screen (AID 483;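 active = visual image review flags a hit and inhibition of aggregation exceeds 20%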;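 note: compound exposure lasted 3 days before fixation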;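 for nuclei count: percent of the per-plate median nuclei count of sample wells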). Particulars: exon1htt(103Q)mCFP cell line, aggregate imaging, at 2 µM; inhibition of aggregation: stronger effect = higher value; nuclei count: measured here: cell count, toxicity.
The nature of assay [3]: endothelial E-selectin expression blockers – imaging, HUVEC, immunofluorescence, MLSMR starter and 10KST1 sets, primary screen (AID 487;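 active = visually confirmed hit in the image check and inhibition above 20%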;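 for inhibition: signal is fraction of cell area covered by stained E-selectin grains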;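 for nuclei count: 100% = median nuclei count of all wells on the same plate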). Particulars: HUVEC TNFalpha-induced E-selectin immunofluorescence imaging, at 2 µM; inhibition: stronger effect = higher value; nuclei count: measured here: cell number, toxicity.
Assay [4] deals with Voltage-gated potassium channel subunit beta-2 (Rattus norvegicus) (UniProt P62483). In words: inhibitors of rat Kvbeta2 reductase activity – biochemical, NADPH fluorescence, primary screen (AID 622;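 active = fluorescence slope higher than the sample average by over 3 SD, cut at about -0.22 in these data, passing the limit was not always enough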;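 note: slope of raw intensity against log time taken from 70 to 1610 s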). The following applies: recombinant KvBeta, 4-cyanobenzaldehyde reduction, at 10 µM, stronger effect = higher value.
Chain of Voltage-gated potassium channel subunit beta-2 (Rattus norvegicus) (P62483 whole entry, looked up): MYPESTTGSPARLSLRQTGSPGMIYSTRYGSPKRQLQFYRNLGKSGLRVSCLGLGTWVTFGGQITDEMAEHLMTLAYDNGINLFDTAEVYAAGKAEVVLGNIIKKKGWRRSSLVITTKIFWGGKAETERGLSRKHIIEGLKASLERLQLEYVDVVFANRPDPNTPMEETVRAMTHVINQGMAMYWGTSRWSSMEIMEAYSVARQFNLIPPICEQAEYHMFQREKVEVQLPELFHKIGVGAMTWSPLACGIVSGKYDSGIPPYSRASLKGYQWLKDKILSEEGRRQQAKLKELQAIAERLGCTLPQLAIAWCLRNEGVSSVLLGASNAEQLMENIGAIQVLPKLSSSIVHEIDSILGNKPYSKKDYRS
Assay [5] shares this target. The assay is described as follows: enhancers of rat Kvbeta2 NADPH turnover – biochemical, NADPH fluorescence, primary screen (AID 623).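 Note: fluorescence intensity change per second fitted from 20 to 320 s.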 The following applies: Recombinant KvBeta, NADPH fluorescence decrease slope, 10 min; at 10 µM; stronger effect = lower value.
Assay [6] has as its target Alpha-2C adrenergic receptor (Homo sapiens) (UniProt P18825). In words: compounds altering alpha2C-coupled GIRK flux – cell-based, HEK293 alpha2C/GIRK1/2, thallium flux, primary screen (AID 624;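 active = fluorescence slope after compound addition differing from the mean of all screened samples at 99.7% confidence, in either direction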;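 note: slope of fluorescence ratio to pre-addition baseline per second over 15 to 24 s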). Particulars: thallium flux BTC fluorescence, at 10 µM, actives lie on both sides.
Assay [7] in a line: blockers of RIG-like receptor reporter activation – cell-based, Sendai virus stimulus, luciferase, 10K MLSCN set, TLR/RLR signaling modifier project, primary screen (AID 602276;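 active = inhibition at or above 50% at 10 µM; inactive = inhibition below 50%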;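 note: firefly luciferase from ISG56 promoter only with Renilla not read in this screen; 0% = Sendai virus plus DMSO and 100% = medium plus DMSO without virus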). The following applies: HEK293 RL24 IRF3 luciferase reporter, at 10 µM, stronger effect = higher value.
Assay [8] in a line: TLR3 IRF3 reporter activation blockers – cell-based, poly I:C stimulus, luciferase, 10K MLSCN set, primary screen (AID 602277;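 active = inhibition of the reporter signal at or above 50%; inactive = inhibition below 50%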). The following applies: HEK293-TLR3 RL24 IRF3 luciferase reporter, at 10 µM, stronger effect = higher value.

SMILES strings stand for the structures. Activity calls are given as the source filed them.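 Rule for the calls, unless noted: active = NADPH fluorescence slope more negative than the mean of all samples by about 3 SD, 99.7% confidence; inactive = the rest.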

Chain of Alpha-2C adrenergic receptor (Homo sapiens) (P18825 whole entry, looked up): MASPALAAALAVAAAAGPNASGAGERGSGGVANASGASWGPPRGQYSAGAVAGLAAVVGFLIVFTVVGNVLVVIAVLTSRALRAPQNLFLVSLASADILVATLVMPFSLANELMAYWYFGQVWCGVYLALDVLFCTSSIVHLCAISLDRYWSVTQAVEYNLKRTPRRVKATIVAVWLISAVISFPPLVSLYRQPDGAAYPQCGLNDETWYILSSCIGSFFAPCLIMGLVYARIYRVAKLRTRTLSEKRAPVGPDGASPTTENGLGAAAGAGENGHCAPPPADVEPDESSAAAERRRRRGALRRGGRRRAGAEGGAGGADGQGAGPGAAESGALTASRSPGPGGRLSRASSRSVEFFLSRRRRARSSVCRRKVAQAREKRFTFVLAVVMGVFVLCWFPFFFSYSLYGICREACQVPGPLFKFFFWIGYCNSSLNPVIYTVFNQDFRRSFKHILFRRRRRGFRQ

In the case of `CC(C)Cn1c(CN2CCCCC2C)nc2c1c(=O)n(C)c(=O)n2C` (centres undefined), the cell count in assay [1] is 693. Besides, the inhibition in assay [1] is -10% (inactive); in assay [3], -25% (inactive); in assay [7], 2.69% (inactive); in assay [8], 21.9% (inactive). Besides, the inhibition of aggregation in assay [2] is 12.5% (inactive). Further, the nuclei count in assay [2] came out at 93%; in assay [3], 116%. For the same molecule, in assay [4], the fluorescence slope was -0.537 (inactive). The NADPH fluorescence slope in assay [5] is -1.5e-05 (inactive). Also, in assay [6], the slope is 0.00589 (inactive).
On to `CCn1c(SCC(=O)c2ccc(C)cc2)nnc1-c1ccoc1C`, for which, in assay [1], the cell count stood at 446. Moreover, the inhibition in assay [1] is -11.7% (inactive); in assay [3] it was -138% (inactive); in assay [7] it was -8.3% (inactive); in assay [8], -36.4% (inactive). In addition, the inhibition of aggregation in assay [2] was 3.7% (inactive). Further, the nuclei count stood at 77.4% in assay [2] and 119% in assay [3]. Also, in assay [4], the fluorescence slope is -0.329 (inactive). In assay [5], the NADPH fluorescence slope is -6.6e-05 (inactive). Moreover, the slope in assay [6] was 0.00433 (inactive).
For `O=C(c1ccc2c(c1)c(=O)oc1ccccc12)N1CCCCC1`, the cell count in assay [1] is 206. In addition, the inhibition in assay [1] was 0.3% (inactive); in assay [3], 19.4% (inactive); in assay [7], -50.7% (inactive); in assay [8] it was -130% (inactive). The inhibition of aggregation in assay [2] is 15.8% (inactive). For the same molecule, the figures for the nuclei count in assay [2] and in assay [3] were 87.8% and 90.7%, respectively. Further, in assay [4], the fluorescence slope was -0.363 (inactive). For the same molecule, the NADPH fluorescence slope in assay [5] is 1.9e-05 (inactive). For the same molecule, in assay [6], the slope is 0.00354 (inactive).
For `O=C(COc1ccc(S(=O)(=O)NC2CCCCC2)cc1Cl)NCC1CCCO1` (centres undefined), the cell count in assay [1] was 310. Further, the inhibition in assay [1] is -13.4% (inactive); in assay [3], -111% (inactive); in assay [7], 3.07% (inactive); in assay [8] it was 9.97% (inactive). Further, the inhibition of aggregation in assay [2] was -14.2% (inactive). Further, the nuclei count in assay [2] turned out to be 124%; in assay [3], 95.6%. In addition, in assay [4], the fluorescence slope was -0.415 (inactive). Besides, the NADPH fluorescence slope in assay [5] was -1.9e-05 (inactive). In addition, in assay [6], the slope is 0.00646 (inactive).
Consider `O=C(NCCC1=CCCCC1)N[C@@H](Cc1ccccc1)C(=O)O`, for which, in assay [1], the cell count stood at 377. The inhibition in assay [1] was -3.9% (inactive); in assay [3], -24.3% (inactive); in assay [7] it was -1.48% (inactive); in assay [8], 0.553% (inactive). Further, in assay [2], the inhibition of aggregation is -1.8% (inactive). In addition, the values for the nuclei count in assay [2] and in assay [3] were 108% and 115%, respectively. Besides, in assay [4], the fluorescence slope was -0.447 (inactive). For the same molecule, the NADPH fluorescence slope in assay [5] was -0.000113 (active). Further, the slope in assay [6] is 0.00549 (inactive).
In the case of `Cc1ccc(-c2cc(C(F)(F)F)n3nc(C(=O)N4CCCC4)cc3n2)cc1`, the cell count in assay [1] was determined as 336. Also, the inhibition is 5.5% (inactive) in assay [1], -148% (inactive) in assay [3], -0.996% (inactive) in assay [7] and -25.5% (inactive) in assay [8]. The inhibition of aggregation in assay [2] was 13.3% (inactive). Further, the nuclei count was 107% in assay [2] and 127% in assay [3]. Also, the fluorescence slope in assay [4] is -0.512 (inactive). In assay [5], the NADPH fluorescence slope is -1.4e-05 (inactive). In addition, the slope in assay [6] was 0.00691 (inactive).
With `CC1(C)NC(=O)N(CC(O)CN2CCCCC2)C1=O` (centres undefined), the cell count in assay [1] was 658. In addition, the inhibition was 1.6% (inactive) in assay [1], 36.5% (inactive) in assay [3], -4.08% (inactive) in assay [7] and -0.921% (inactive) in assay [8]. Further, in assay [2], the inhibition of aggregation is 10.5% (inactive). In addition, the nuclei count in assay [2] is 93.2%; in assay [3], 109%. Besides, the fluorescence slope in assay [4] is -0.47 (inactive). The NADPH fluorescence slope in assay [5] is -1.7e-06 (inactive). In assay [6], the slope is 0.00522 (inactive).
On to `CC(C)C[C@H](NC(=O)Nc1cccc(C(F)(F)F)c1)C(=O)O`, for which, in assay [1], the cell count came to 393. The inhibition in assay [1] is -9.8% (inactive); in assay [3], -25.5% (inactive); in assay [7], -1.3% (inactive); in assay [8], 6.75% (inactive). Further, in assay [2], the inhibition of aggregation is 9.1% (inactive). The nuclei count stood at 70.6% in assay [2] and 97.8% in assay [3]. The fluorescence slope in assay [4] was -0.493 (inactive). Also, the NADPH fluorescence slope in assay [5] is 4.1e-05 (inactive). In addition, the slope in assay [6] was 0.00499 (inactive).
Turning to `Cc1ccc(S(=O)(=O)C(C#N)c2nc3ccccc3nc2N2CCCCC2)cc1` (centres undefined), in assay [1], the cell count stood at 273. Also, the inhibition in assay [1] was 10.9% (inactive); in assay [3] it was -0.3% (inactive); in assay [7] it was 11.2% (inactive); in assay [8], 22.6% (inactive). Moreover, the inhibition of aggregation in assay [2] is 8.3% (inactive). The nuclei count came out at 98.6% in assay [2] and 103% in assay [3]. In assay [4], the fluorescence slope is -0.364 (inactive). For the same molecule, the NADPH fluorescence slope in assay [5] is 2e-06 (inactive). Besides, the slope in assay [6] is 0.00764 (inactive).
As for `COc1ccc(OC)c(-c2nnc(SCC(=O)NC3CCCCC3)o2)c1`, the cell count in assay [1] stood at 738. Moreover, the inhibition in assay [1] was 2.1% (inactive); in assay [3], -24.5% (inactive); in assay [7], -17.4% (inactive); in assay [8], 0.755% (inactive). Besides, the inhibition of aggregation in assay [2] was 13.9% (inactive). The nuclei count in assay [2] stood at 97.8%; in assay [3], 114%. In addition, the fluorescence slope in assay [4] is -0.574 (inactive). The NADPH fluorescence slope in assay [5] is -1.4e-05 (inactive). In addition, the slope in assay [6] is 0.00689 (inactive).
In the case of `CCOc1ccc2nc(SCC(=O)N3CCCCCC3)c(C#N)cc2c1`, the cell count in assay [1] is 611. In addition, the inhibition in assay [1] is 9.1% (inactive); in assay [3], -95.4% (inactive); in assay [7] it was -1.31% (inactive); in assay [8], -24.8% (inactive). The inhibition of aggregation in assay [2] was -7.9% (inactive). Moreover, the values for the nuclei count in assay [2] and in assay [3] were 98.1% and 150%, respectively. Moreover, the fluorescence slope in assay [4] was -0.584 (inactive). In addition, the NADPH fluorescence slope in assay [5] was -3.2e-05 (inactive). In addition, the slope in assay [6] is 0.00304 (inactive).
As to `COc1ccccc1N1CCN(C(=O)c2cc(C3CC3)on2)CC1`, the cell count in assay [1] amounted to 626. For the same molecule, the inhibition was -8.7% (inactive) in assay [1], 1.1% (inactive) in assay [3], -5.11% (inactive) in assay [7] and 26.8% (inactive) in assay [8]. The inhibition of aggregation in assay [2] was -1.6% (inactive). Also, the nuclei count in assay [2] was determined as 85.4%; in assay [3], 95.8%. Besides, the fluorescence slope in assay [4] was -0.607 (inactive). Besides, the NADPH fluorescence slope in assay [5] is -3.3e-05 (inactive). In addition, the slope in assay [6] is 0.00629 (inactive).
In the case of `COc1ccccc1CN1CC(C(=O)NCc2cccnc2)CC1=O` (centres undefined), in assay [1], the cell count was found to be 536. For the same molecule, the inhibition in assay [1] is -8% (inactive); in assay [3] it was -0.1% (inactive); in assay [7] it was 7.79% (inactive); in assay [8], 29.2% (inactive). Besides, the inhibition of aggregation in assay [2] was 4.9% (inactive). Besides, the nuclei count was 91.5% in assay [2] and 113% in assay [3]. Besides, the fluorescence slope in assay [4] was -0.502 (inactive). In addition, the NADPH fluorescence slope in assay [5] was -2.4e-05 (inactive). In assay [6], the slope is 0.00742 (inactive).
Consider `c1ccc(Cn2nnnc2C(c2cccs2)N2CCSCC2)cc1` (centres undefined), for which the cell count in assay [1] stood at 482. Besides, the inhibition in assay [1] was -10.4% (inactive); in assay [3] it was -56.7% (inactive); in assay [7] it was -6.43% (inactive); in assay [8] it was 14.3% (inactive). Further, the inhibition of aggregation in assay [2] was -0.3% (inactive). Further, the nuclei count in assay [2] is 110%; in assay [3], 95.9%. In assay [4], the fluorescence slope is -0.514 (inactive). For the same molecule, the NADPH fluorescence slope in assay [5] is -6.4e-05 (inactive). Also, the slope in assay [6] was 0.00524 (inactive).
